Screens deposited in PubChem by National Center for Advancing Translational Sciences (NCATS).
In the library only some 2.4% were active in any assay of this set; here they are far more common.
D2 PAM-1: human D2 receptor positive allosteric modulation; P14416; DiscoveRx D2 beta-arrestin cells, luminescence, 90 min; 100% = 57 uM dopamine signal; potentiation, % (no concentration beside the values); 0.23% of 360,000 active; in the data active means potentiation above about 50%
Target sequence (P14416 whole entry, looked up): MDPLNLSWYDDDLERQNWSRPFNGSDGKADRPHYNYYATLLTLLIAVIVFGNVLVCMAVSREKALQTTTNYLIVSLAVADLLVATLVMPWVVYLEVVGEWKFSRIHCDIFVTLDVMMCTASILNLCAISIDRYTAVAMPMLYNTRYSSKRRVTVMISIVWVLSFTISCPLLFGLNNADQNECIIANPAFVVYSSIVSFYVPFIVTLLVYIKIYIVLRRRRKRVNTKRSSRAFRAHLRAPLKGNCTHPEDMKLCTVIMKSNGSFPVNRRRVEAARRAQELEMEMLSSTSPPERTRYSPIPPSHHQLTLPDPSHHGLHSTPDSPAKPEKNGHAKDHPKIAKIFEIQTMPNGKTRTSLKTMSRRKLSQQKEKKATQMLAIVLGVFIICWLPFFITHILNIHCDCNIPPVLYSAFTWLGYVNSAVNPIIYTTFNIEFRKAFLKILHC
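PathHunter beta-arrestin assay in DiscoveRx D2 cells. Compounds were added with an EC20 of dopamine (50 nM final) for 90 min at 37 deg C. Luminescence was read 1 h after detection reagent, with 57 uM dopamine as the EC100 control.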
D2 antagonist: antagonizes the human D2 dopamine receptor; AID 485344; P14416; HEK293 TREx D2 cells, calcium flux, dopamine EC80; inhibition, % at 10 µM; 2% of 340,000 active; in the data active means inhibition above about 30%; inactive means below that, where a call was filed; further: 0% is about no effect
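Calcium mobilization kinetics were recorded at 1 s intervals in tetracycline-induced HEK293 T-REx D2 cells, first for 180 s after compound addition and then 180 s after EC80 dopamine.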
D2 ag-1: agonists of human D2 dopamine receptor (beta-arrestin); P14416; activation, % (concentration not given with the values); 0.084% of 360,000 active; AID 624465; DiscoveRx PathHunter D2 beta-arrestin, luminescence, 90 min; 100% = 57 uM dopamine signal; in the data active means activation above about 40%
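Agonist mode: compounds alone added to overnight-plated D2 PathHunter cells for 90 min at 37 C, with 57 uM final dopamine (EC100) defining full response. Beta-arrestin recruitment detected by chemiluminescent reagent, read after 1 h at ambient temperature.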
D2 ag-2: activates the human D2 dopamine receptor. P14416. HEK293 T-REx D2 cells, calcium flux agonist mode. activation, % at 2 µM. 0.53% of 340,000 active. AID 485358;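 active means activation over 3 SD above normal in the single-dose calcium agonist read, cut at about 30% in these data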; further: 0% is about no effect
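Tetracycline-induced HEK293 T-REx cells with force-coupled D2 receptor, plated overnight at 30 C, loaded with no-wash calcium dye. After a 10 s baseline, compound was pin-added and calcium flux read kinetically for 180 s; calcium rises flagged agonists.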
D2 PAM-2: positive allosteric modulators of human D2 dopamine receptor; P14416; HEK293 T-REx D2, calcium flux, EC20 dopamine potentiation; potentiation, % at 10 µM; 0.34% of 340,000 active; AID 485347;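 active means potentiation over 3 SD above the plate norm, cut at about 30% in these data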; further: 0% is about no effect
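Calcium flux readout, no-wash dye, 1 read/s. Inducible HEK293 Trex D2 line, overnight 30 C. Compound alone 180 s (agonist flags), then EC20 dopamine, another 180 s to score potentiation.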
* = called active by the depositor; ? = inconclusive; . = no result shown.

SMILES	D2 PAM-1	D2 antagonist	D2 ag-1	D2 ag-2	D2 PAM-2
[S-]C(=Nc1ccc(Cl)cc1)N[n+]1ccccc1	-4.7	61.9*	-8.1	-2.4	13.3
CC1CCCCC1NC(=O)C1CCC(CNc2c(N3CCCCC3)c(=O)c2=O)CC1 (stereo unspecified)	0.0	-1.2	-0.8	-0.1	0.1
C=CCn1c(CCNC(=O)c2cccs2)nnc1SCC(=O)Nc1cccc(C(C)=O)c1	-20.9	33.9*	-1.2	-0.4	7.3
Clc1ccc(Cl)c(OCCN2CCCC2)c1	-5.4	46.7*	4.4	0.8	-14.0
COc1ccc(S(=O)(=O)Nc2cccc3c2O[C@H](CN(C)C(=O)Nc2ccc4c(c2)OCO4)[C@@H](C)CN([C@H](C)CO)C3=O)cc1	-7.1	.	-1.5	.	.
Cc1ccc(NC(=O)CN2C(=O)COc3ccc(S(=O)(=O)NC4CCCC4)cc32)cc1Cl	.	.	.	0.7	-13.5
O=C(COC(=O)/C=C/c1cccc(C(F)(F)F)c1)NCc1ccccc1	5.1	33.0*	-3.9	1.4	12.2
O=c1nc(Nc2cccc(Cl)c2)oc2cc(Cl)oc(=O)c12	2.6	31.6*	-6.5	-2.1	3.1
CCOc1cc(C)c(S(=O)(=O)NC2CC(C)(C)NC(C)(C)C2)cc1C	-6.7	17.7	-2.4	0.2	4.4
CN(C)CCOCCOc1ccc(Cl)cc1Br	-27.9	18.6	-5.3	0.5	-31.3
CCOC(=O)CSc1nnc(CNC(=O)c2cccc(C)c2)n1-c1ccccc1OC	-1.0	.	-0.1	.	-2.6
CCC(C)c1ccc(S(=O)(=O)N2CCN(CC(O)COCC3CCCO3)CC2)cc1 (stereo unspecified)	-9.4	33.2*	-4.4	-0.5	-8.6
COc1ccc(NC(=O)Cc2c(C(=O)O)n(C)c3ccccc23)cc1OC	-1.0	2.4	-5.2	-0.2	31.8*
CN(C)S(=O)(=O)c1cccc(NC(=O)CCNC(=O)Nc2ccccc2)c1	-3.9	.	-0.8	.	.
CN1CCC(N(C)S(=O)(=O)c2ccc(F)cc2F)CC1	-15.3	32.8*	-2.1	2.2	-8.3
CC1CCN(CCCCOc2ccc(Br)cc2)CC1	-27.3	19.5	-4.6	0.8	-18.8
CC1(C(=O)NS(=O)(=O)c2cccs2)CCN1C(=O)CC1CC1 (stereo unspecified)	-11.9	.	-2.5	.	.
CC1CCCCN1C(=O)CN1CCC(c2nc3ccc(Cl)cc3[nH]2)CC1 (stereo unspecified)	-7.0	8.5	-3.5	-0.7	-6.3
O=C(OCC(=O)N1CCCC1)c1c[nH]c2ccccc12	-0.2	2.9	-3.8	-0.2	5.5
CCOc1ccc(Oc2c(C)oc3cc(O)ccc3c2=O)cc1	-0.9	-6.9	1.6	1.0	-1.6
O=C1c2ccccc2S(=O)(=O)c2cc(C(=O)N(c3ccccn3)c3ccccn3)ccc21	?	22.2	6.0	36.8*	17.3
CCOC(=O)/C(=C/c1ccc(N2CCC(c3ccccc3)=N2)cc1)C(C)=O	0.1	16.3	-0.9	36.9*	-24.2
Cc1ccc(-c2ocnc2C(=O)Nc2ccccc2C(=O)N2CCCC2)cc1	-6.6	57.1*	0.3	-0.6	-10.9
CCOC(=O)CCCN(c1[nH]c(C)c(C)c1C#N)S(=O)(=O)c1ccc(C)cc1	-11.2	.	-8.5	.	.
CN(Cc1ccc(F)cc1)C(=O)c1cc(COc2ccc(-n3cncn3)cc2)on1	66.6*	-9.7	1.9	0.4	1.9
SMILES	D2 PAM-1	D2 antagonist	D2 ag-1	D2 ag-2	D2 PAM-2
COc1ccc(S(=O)(=O)N2CCC(C(=O)N[C@@H](C)C(=O)NC3CCCC3)CC2)cc1	-7.3	-6.9	2.8	-0.1	-10.9
Clc1ccc(OCCCN2CCc3ccccc3C2)c(Br)c1	-68.1	63.9*	-3.3	-0.7	-23.8
CCOc1ccc(S(=O)(=O)Nc2ccc(C(=O)NCCCN3CCOCC3)cc2)cc1	-12.8	5.2	-4.9	0.5	-4.5
Cc1ccc(C(C)C)c(OCCN2CCc3ccccc3C2)c1	-26.8	-15.1	-1.0	-0.9	-15.3
OCCNCCOCCOc1ccccc1-c1ccccc1	-35.3	33.1*	-4.0	28.1	-23.6
Cc1cc(C)c2c(c1)[C@@H]1C=CC[C@@H]1[C@H](c1ccc(S(=O)(=O)N3CCOCC3)cc1)N2	-4.6	35.0*	-1.6	-0.2	2.0
CCCCC(=O)Nc1ccc2oc(-c3cccnc3)nc2c1	13.1	4.9	-2.6	-0.9	-7.3
CCOc1ccccc1NC(=O)C(=O)NCCc1sc2nc(-c3ccc(OC)cc3)nn2c1C	.	.	.	0.9	8.1
COc1ccc(OC)c(CCNC(=O)c2ccc(NC3=NC4CS(=O)(=O)CC4S3)cc2)c1 (stereo unspecified)	-3.2	34.5*	-2.8	0.0	19.4
COCCCNC(=O)CN1C(=O)c2c(c3ccccc3n2C)C1c1ccc(OC)cc1 (stereo unspecified)	.	.	.	0.7	-12.1
COc1ccccc1C(=O)NCCC(=O)NCCC12CC3CC(CC(C3)C1)C2	-7.9	-0.1	-3.6	-0.5	-5.7
O=C(c1ccc2noc(-c3ccccc3)c2c1)N1CCN(c2ccccc2)CC1	71.9*	-3.2	?	0.4	-3.9
CCOC(=O)c1ccc(NS(=O)(=O)c2c(C)nc3sccn3c2=O)cc1	5.9	11.6	1.4	-1.7	-6.2
Nc1ccc(C(=O)N2CCN(S(=O)(=O)c3ccc(Br)cc3)CC2)cc1[N+](=O)[O-]	15.6	34.7*	0.8	1.1	2.4
CCOc1ccc2[nH]c(=O)c(CN(CCO)Cc3nnnn3CCc3ccccc3)cc2c1	-8.8	38.9*	-3.7	-0.4	-6.6
CC1CCN(CCc2nc3cc(NS(=O)(=O)c4ccccc4)ccc3n2C)CC1	-46.5	30.3*	-5.2	0.6	-21.9
Cc1ccc(-n2ncc3c(N4CCCC4)ncnc32)c(C)c1	-12.6	10.8	-2.9	1.3	-4.4
CCC(=O)Nc1cc2c3c(c1)CCN3C(=O)CC2	-7.2	32.9*	-4.5	1.0	6.4
C=CCn1c(C)cc(C(=O)COC(=O)/C=C/c2cccc(OC)c2)c1C	1.3	42.0*	-0.8	-2.0	4.8
CC1CCN(S(=O)(=O)c2ccc(S(=O)(=O)NCc3ccccc3)cc2)CC1	13.7	31.0*	3.7	0.9	-5.3
Cc1ccc(C(=O)Nc2cccc(C(F)(F)F)c2)cc1Nc1cnccn1	-28.6	58.6*	-2.2	0.2	-0.4
O=C(NCCNC(=O)c1ccc(-c2cccc(Cl)c2)o1)c1cnccn1	-13.9	.	1.8	.	.
CNC(=S)N(CCc1cccc(C)c1)Cc1cc2cc(OC)c(OC)cc2[nH]c1=O	-6.8	30.3*	-1.8	0.3	1.2
